Experiment in all cases: DAPPL (digital affinity profiling via proximity ligation, sequencing); 10 mM Tris-HCl pH 7.5, 50 mM NaCl, 1 mM DTT, 4% glycerol, room temperature, 30 min; GST-TFs on glutathione beads, 16-mer random dsDNA library, 0.1% formaldehyde crosslink after washing; high values mean tight binding
Settings in all cases: protein: recombinant; tags: N-terminal GST; dsDNA, one strand shown

The target of one assay is T1, FLI1 (Homo sapiens, UniProt Q01543 1-452).
T1 sequence: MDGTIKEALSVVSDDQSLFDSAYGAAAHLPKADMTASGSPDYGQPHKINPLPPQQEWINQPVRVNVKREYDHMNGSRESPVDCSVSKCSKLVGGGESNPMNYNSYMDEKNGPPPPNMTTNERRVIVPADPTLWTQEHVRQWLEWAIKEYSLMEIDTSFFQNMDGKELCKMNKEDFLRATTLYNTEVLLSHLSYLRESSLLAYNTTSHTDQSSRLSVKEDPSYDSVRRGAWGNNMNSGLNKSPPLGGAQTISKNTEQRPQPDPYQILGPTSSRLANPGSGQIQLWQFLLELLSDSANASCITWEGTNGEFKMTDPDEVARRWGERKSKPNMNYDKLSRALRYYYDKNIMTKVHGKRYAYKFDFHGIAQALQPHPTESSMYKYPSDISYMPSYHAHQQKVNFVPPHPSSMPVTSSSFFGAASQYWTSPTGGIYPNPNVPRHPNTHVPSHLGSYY
The gist of the method:
(§1)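 Sequencing on an Illumina NextSeq500 followed washing, crosslinking with 0.1% formaldehyde, proximity ligation (BsaI/T4 ligase, 1 h, 37 °C) and PCR amplification of pools that had been incubated for 30 min at room temperature with 200 nmole of a random double-stranded 16-mer DNA library in Tris/NaCl/DTT/glycerol buffer. Each pool held DNA-barcoded human transcription factors, expressed in yeast as GST fusions and captured on glutathione beads, plus a tag-only sample. Binding signal is a hexamer's read frequency for a factor divided by its frequency in the tag-only sample.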

The next assay has as its target T2, ELK1 (Homo sapiens, UniProt P19419 1-428).
T2 sequence: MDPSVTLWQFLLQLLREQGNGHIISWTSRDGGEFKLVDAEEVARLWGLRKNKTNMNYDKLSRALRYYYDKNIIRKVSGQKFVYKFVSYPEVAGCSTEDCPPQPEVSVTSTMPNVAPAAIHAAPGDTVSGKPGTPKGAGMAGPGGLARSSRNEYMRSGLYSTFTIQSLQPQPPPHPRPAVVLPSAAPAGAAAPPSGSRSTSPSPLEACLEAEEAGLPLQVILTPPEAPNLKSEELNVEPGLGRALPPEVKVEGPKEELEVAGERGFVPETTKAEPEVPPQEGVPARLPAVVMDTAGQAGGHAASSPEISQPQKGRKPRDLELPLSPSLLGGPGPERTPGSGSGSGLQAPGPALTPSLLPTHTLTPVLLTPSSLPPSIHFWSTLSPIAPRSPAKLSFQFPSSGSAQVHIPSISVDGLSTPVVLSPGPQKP
The essentials: as §1

In a further assay the target is T3, GABPA (Homo sapiens, UniProt Q06546 1-454).
T3 sequence: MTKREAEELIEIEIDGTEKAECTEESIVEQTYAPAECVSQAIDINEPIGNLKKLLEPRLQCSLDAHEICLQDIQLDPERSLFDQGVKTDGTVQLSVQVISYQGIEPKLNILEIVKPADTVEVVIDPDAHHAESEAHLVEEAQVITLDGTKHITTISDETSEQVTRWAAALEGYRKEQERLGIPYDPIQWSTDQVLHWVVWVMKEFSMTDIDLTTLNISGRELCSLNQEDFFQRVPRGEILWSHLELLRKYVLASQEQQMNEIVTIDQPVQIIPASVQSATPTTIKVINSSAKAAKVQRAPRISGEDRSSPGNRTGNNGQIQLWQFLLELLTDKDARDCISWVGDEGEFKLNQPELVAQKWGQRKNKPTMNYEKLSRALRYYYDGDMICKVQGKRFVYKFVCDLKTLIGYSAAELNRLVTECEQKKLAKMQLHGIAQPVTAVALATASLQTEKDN
The gist of the method: as §1

The next assay addresses T4, ERG (Homo sapiens, UniProt P11308 1-479).
T4 sequence: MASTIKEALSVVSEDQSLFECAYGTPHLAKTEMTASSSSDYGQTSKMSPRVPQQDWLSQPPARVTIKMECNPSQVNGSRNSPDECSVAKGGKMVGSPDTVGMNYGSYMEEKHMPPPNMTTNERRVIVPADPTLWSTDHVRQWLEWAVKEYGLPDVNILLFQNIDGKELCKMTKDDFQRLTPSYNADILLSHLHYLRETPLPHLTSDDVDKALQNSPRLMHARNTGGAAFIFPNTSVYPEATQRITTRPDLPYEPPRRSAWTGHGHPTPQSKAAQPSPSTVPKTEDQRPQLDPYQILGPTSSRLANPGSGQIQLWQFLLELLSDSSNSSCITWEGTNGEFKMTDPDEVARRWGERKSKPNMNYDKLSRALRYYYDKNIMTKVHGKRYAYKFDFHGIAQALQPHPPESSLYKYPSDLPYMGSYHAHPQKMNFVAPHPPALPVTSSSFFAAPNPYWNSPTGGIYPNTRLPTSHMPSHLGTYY
The essentials:
as §1

In the next assay the target is ELF1 (Homo sapiens, UniProt P32519 1-619). The essentials:
as §1

The next assay has as its target T5, EHF (Homo sapiens, UniProt Q9NZC4 1-300).
T5 sequence: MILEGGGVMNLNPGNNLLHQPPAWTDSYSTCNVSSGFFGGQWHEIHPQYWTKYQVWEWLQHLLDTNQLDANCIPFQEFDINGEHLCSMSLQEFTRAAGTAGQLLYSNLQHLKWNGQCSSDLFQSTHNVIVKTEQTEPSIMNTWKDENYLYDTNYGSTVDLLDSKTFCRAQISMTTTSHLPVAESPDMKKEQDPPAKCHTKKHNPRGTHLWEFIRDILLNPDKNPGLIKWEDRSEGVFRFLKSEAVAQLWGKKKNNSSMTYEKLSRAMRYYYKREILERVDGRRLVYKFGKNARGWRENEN
The gist of the method: as §1

Another assay concerns the target SPI1 (Homo sapiens, UniProt P17947 1-270). The essentials:
as §1

For a further assay, the target named is SPIB (Homo sapiens, UniProt Q01892 1-262). The gist of the method: as §1
Sequence of SPIB (Q01892 whole entry): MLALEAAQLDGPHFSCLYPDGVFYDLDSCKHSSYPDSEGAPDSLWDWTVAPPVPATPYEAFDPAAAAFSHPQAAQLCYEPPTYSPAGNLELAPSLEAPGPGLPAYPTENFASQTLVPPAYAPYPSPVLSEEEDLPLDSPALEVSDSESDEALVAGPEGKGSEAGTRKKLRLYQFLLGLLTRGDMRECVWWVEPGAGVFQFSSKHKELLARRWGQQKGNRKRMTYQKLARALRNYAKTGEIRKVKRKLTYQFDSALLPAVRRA
For a further assay, the target named is T6, ELK3 (Homo sapiens, UniProt P41970 1-407).
T6 sequence: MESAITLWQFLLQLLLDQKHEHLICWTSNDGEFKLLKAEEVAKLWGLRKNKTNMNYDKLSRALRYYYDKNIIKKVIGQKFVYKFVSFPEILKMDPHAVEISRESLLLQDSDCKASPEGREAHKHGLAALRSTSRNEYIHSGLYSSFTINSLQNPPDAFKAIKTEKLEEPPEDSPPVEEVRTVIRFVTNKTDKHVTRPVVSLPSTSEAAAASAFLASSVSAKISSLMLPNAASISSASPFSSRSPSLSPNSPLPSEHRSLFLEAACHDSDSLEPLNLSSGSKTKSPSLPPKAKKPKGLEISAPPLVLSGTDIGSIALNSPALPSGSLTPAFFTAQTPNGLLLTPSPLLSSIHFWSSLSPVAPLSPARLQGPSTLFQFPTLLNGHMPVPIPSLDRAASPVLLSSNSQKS
The essentials: as §1

Results on seven sequences are retold here after publication PMC7862700, “An all-to-all approach to the identification of sequence-specific readers for epigenetic DNA modifications on cytosine”.

Sequence of ELF1 (P32519 whole entry): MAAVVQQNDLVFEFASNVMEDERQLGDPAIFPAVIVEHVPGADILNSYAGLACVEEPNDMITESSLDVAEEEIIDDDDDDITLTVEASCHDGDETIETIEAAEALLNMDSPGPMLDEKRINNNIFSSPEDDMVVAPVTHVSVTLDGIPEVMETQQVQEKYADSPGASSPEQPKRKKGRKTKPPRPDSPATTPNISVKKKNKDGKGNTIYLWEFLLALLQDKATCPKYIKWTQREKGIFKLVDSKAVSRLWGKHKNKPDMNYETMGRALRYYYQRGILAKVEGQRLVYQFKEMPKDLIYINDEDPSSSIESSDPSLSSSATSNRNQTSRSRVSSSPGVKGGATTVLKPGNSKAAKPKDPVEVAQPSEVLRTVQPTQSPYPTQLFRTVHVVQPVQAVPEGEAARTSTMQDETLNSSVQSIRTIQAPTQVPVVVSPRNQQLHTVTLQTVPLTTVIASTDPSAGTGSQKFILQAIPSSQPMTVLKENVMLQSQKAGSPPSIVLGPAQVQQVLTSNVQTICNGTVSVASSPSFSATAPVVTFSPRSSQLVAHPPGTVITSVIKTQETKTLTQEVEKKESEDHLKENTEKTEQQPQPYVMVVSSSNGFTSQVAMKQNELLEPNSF

For the sequence TTGTTA, the binding signal in the assay with FLI1 is 1.32 fold enrichment (6-mer frequency, TF over GST control); in the assay with ELK1, 1.34 fold enrichment (6-mer frequency, TF over GST control); with GABPA, 1.32 fold enrichment (6-mer frequency, TF over GST control); with ERG, 1.33 fold enrichment (6-mer frequency, TF over GST control); with ELF1, 1.29 fold enrichment (6-mer frequency, TF over GST control); in the assay with EHF, 1.36 fold enrichment (6-mer frequency, TF over GST control). Also, the binding signal with SPI1 is 1.26 fold enrichment (6-mer frequency, TF over GST control); with SPIB, 1.33 fold enrichment (6-mer frequency, TF over GST control); with ELK3, 1.47 fold enrichment (6-mer frequency, TF over GST control).
Turning to TATGTA, the binding signal with FLI1 was 1.32 fold enrichment (6-mer frequency, TF over GST control); with ELK1, 1.25 fold enrichment (6-mer frequency, TF over GST control); with GABPA, 1.29 fold enrichment (6-mer frequency, TF over GST control); in the assay with ERG, 1.2 fold enrichment (6-mer frequency, TF over GST control); with ELF1, 1.29 fold enrichment (6-mer frequency, TF over GST control); with EHF, 1.23 fold enrichment (6-mer frequency, TF over GST control). The binding signal with SPI1 was 1.3 fold enrichment (6-mer frequency, TF over GST control); with SPIB, 1.31 fold enrichment (6-mer frequency, TF over GST control); with ELK3 it was 1.17 fold enrichment (6-mer frequency, TF over GST control).
For the sequence GCTCGC, the binding signal is 1.39 fold enrichment (6-mer frequency, TF over GST control) with FLI1; 1.29 fold enrichment (6-mer frequency, TF over GST control) in the assay with ELK1; 1.41 fold enrichment (6-mer frequency, TF over GST control) in the assay with GABPA; 1.29 fold enrichment (6-mer frequency, TF over GST control) with ERG; 1.42 fold enrichment (6-mer frequency, TF over GST control) with ELF1; 1.27 fold enrichment (6-mer frequency, TF over GST control) with EHF. The binding signal is 1.29 fold enrichment (6-mer frequency, TF over GST control) with SPI1; 1.42 fold enrichment (6-mer frequency, TF over GST control) with SPIB; 1.38 fold enrichment (6-mer frequency, TF over GST control) with ELK3.
Consider AAGATG, for which the binding signal with FLI1 is 1.17 fold enrichment (6-mer frequency, TF over GST control); with ELK1 it was 1.17 fold enrichment (6-mer frequency, TF over GST control); in the assay with GABPA it was 1.11 fold enrichment (6-mer frequency, TF over GST control); with ERG it was 1.11 fold enrichment (6-mer frequency, TF over GST control); in the assay with ELF1, 1.09 fold enrichment (6-mer frequency, TF over GST control); with EHF, 1.1 fold enrichment (6-mer frequency, TF over GST control). The binding signal in the assay with SPI1 is 1.09 fold enrichment (6-mer frequency, TF over GST control); with SPIB, 1.16 fold enrichment (6-mer frequency, TF over GST control); in the assay with ELK3, 1.19 fold enrichment (6-mer frequency, TF over GST control).
CTTCAG: the binding signal in the assay with FLI1 is 1.34 fold enrichment (6-mer frequency, TF over GST control); in the assay with ELK1, 1.25 fold enrichment (6-mer frequency, TF over GST control); in the assay with GABPA, 1.3 fold enrichment (6-mer frequency, TF over GST control); in the assay with ERG, 1.32 fold enrichment (6-mer frequency, TF over GST control); with ELF1, 1.36 fold enrichment (6-mer frequency, TF over GST control); with EHF, 1.34 fold enrichment (6-mer frequency, TF over GST control). Moreover, the binding signal with SPI1 is 1.29 fold enrichment (6-mer frequency, TF over GST control); with SPIB, 1.28 fold enrichment (6-mer frequency, TF over GST control); in the assay with ELK3, 1.34 fold enrichment (6-mer frequency, TF over GST control).
Take TTAGCT: the binding signal in the assay with FLI1 is 1.13 fold enrichment (6-mer frequency, TF over GST control); with ELK1, 1.21 fold enrichment (6-mer frequency, TF over GST control); with GABPA, 1.23 fold enrichment (6-mer frequency, TF over GST control); in the assay with ERG, 1.15 fold enrichment (6-mer frequency, TF over GST control); with ELF1 it was 1.27 fold enrichment (6-mer frequency, TF over GST control); in the assay with EHF it was 1.2 fold enrichment (6-mer frequency, TF over GST control). Besides, the binding signal in the assay with SPI1 was 1.2 fold enrichment (6-mer frequency, TF over GST control); with SPIB, 1.19 fold enrichment (6-mer frequency, TF over GST control); in the assay with ELK3, 1.18 fold enrichment (6-mer frequency, TF over GST control).
With CCAATA, the binding signal in the assay with FLI1 is 1.24 fold enrichment (6-mer frequency, TF over GST control); in the assay with ELK1, 1.17 fold enrichment (6-mer frequency, TF over GST control); in the assay with GABPA it was 1.25 fold enrichment (6-mer frequency, TF over GST control); with ERG it was 1.26 fold enrichment (6-mer frequency, TF over GST control); with ELF1, 1.25 fold enrichment (6-mer frequency, TF over GST control); with EHF, 1.25 fold enrichment (6-mer frequency, TF over GST control). For the same sequence, the binding signal is 1.2 fold enrichment (6-mer frequency, TF over GST control) with SPI1; 1.24 fold enrichment (6-mer frequency, TF over GST control) with SPIB; 1.28 fold enrichment (6-mer frequency, TF over GST control) in the assay with ELK3.
